Compound activity: PubChem BioAssay, National Center for Advancing Translational Sciences (NCATS)
MARV entry inh – inhibitors of Marburg virus binding or cell entry. Marburg virus pseudotyped entry inhibition, cell reporter. Potency, µM (series often up to 37.8 µM), for the others: top-dose activity change, negative = inhibition, most hits filed as inhibitors. hit rate 1.8% among 300,000. AID 540276; calls by dose curve; tested in HEK293 cells; also: potency is read from the fitted curve at half-maximal effect; % is scaled to controls: 0 for no effect and ±100 for the full control effect
Vaccinia mCherry – vaccinia inhibition (mCherry reporter) | AID 720579 | Potency, µM (doses to about 36.5 µM), for inactives: at the top dose activity change, negative = inhibition, hits mostly inhibitors | Vaccinia virus mCherry reporter infection, fluorescence | hit rate 0.63% among 310,000; calls by dose curve; tested in A549 cells; also: potency is read from the fitted curve at half-maximal effect; % is scaled to controls: 0 for no effect and ±100 for the full control effect; nearly all actives have a fitted effect of over 35% in size
Shiga toxin inh – blocks Shiga toxin action in Vero cells; Vero cells, Shiga toxin protein synthesis inhibition reporter; inhibition, % at 38.7 µM; hit rate 9.2% among 290,000; in the data active = inhibition mostly above about 28%, no sharp cut-off; inactive = mostly below about 43%; also: 0% is about no effect
Lassa entry inh – Lassa virus entry inhibition; Potency, µM (titrated, usually from 37.9 µM), for the others: at the highest dose activity change, negative = inhibition, hits mostly inhibitors; Lassa virus pseudotype entry inhibition, cell reporter; AID 540256; hit rate 1.2% among 300,000; calls by dose curve; tested in HEK293 cells; also: potency is read from the fitted curve at half-maximal effect; % is scaled to controls: 0 for no effect and ±100 for the full control effect; nearly all actives have a fitted effect of over 50% in size
Vaccinia Venus – inhibitors of vaccinia virus (Venus reporter); Vaccinia virus Venus reporter expression, fluorescence; Potency, µM (series often up to 36.5 µM), inactives show top-dose activity change, negative = inhibition, hits mostly inhibitors; hit rate 0.46% among 330,000; calls by dose curve; tested in A549 cells; also: potency is read from the fitted curve at half-maximal effect; % is scaled to controls: 0 for no effect and ±100 for the full control effect; nearly all actives have a fitted effect of over 30% in size
Cycloheximide cs – affects cycloheximide protein synthesis inhibition readout, counter-screen; cell reporter, cycloheximide protein synthesis inhibition counterscreen; max response, %; hit rate 12% among 300,000; in the data active = max response mostly above about 13%, no sharp cut-off; inactive = mostly below about 14%; also: read at 38.3 µM for the half of the compounds with a filed dose; 0% is about no effect
Active calls of the source: *; i = inactive; ? = inconclusive; nt = no result shown; ! = not active in a repeat; [ ] = dose if it differs, or a comment. Many of the other results were omitted from the sample, so hits are more common in it than they were.

SMILES | MARV entry inh | Vaccinia mCherry | Shiga toxin inh | Lassa entry inh | Vaccinia Venus | Cycloheximide cs
Cc1ccc(C(=O)NNC(=O)Cn2nnc3ccccc32)cc1 | 7% | -3% | 41* | ? | -6% | 17*
COc1ccccc1N1C(=O)CC1(C#N)c1ccc(OCc2ccccc2)cc1 (configuration not stated) | ? | i | 10 | ? | -8% | -4
CCOc1ccc(-c2nnc(NC(=O)CCCOc3cccc(C)c3)o2)cc1 | ? | nt | 70* | ? | nt | 26*
COCCCNC(=S)N/N=C/c1cccc(OC)c1O | 3%[46.1 µM] | ? | 49* | -6% | ? | 42*
O=C(Nc1cccc(Br)c1)c1ccc(Cl)c(S(=O)(=O)N2CCOCC2)c1 | ? | ? | 35 | ? | ? | 21*
CCNC(=O)COc1ccc(/C=N/NC(=O)c2cccnc2)cc1OC | 16%[46.1 µM] | -12% | 9 | 2%[46.1 µM] | -16% | 6
CC(=O)c1c(C)[nH]c(C(=O)NCCc2ccc(Cl)cc2)c1C | nt | nt | 36 | nt | nt | 16*
CCc1ccc(-c2cc(C(=O)NCc3ccccn3)c3ccccc3n2)cc1 | ? | -18% | 92* | ? | -13% | 64*
CCN1c2ccccc2NC2N=C(OC)C(c3ccccc3)C21 (configuration not stated) | 23µM* | ? | 5 | -34%[14.3 µM] | ? | 18*
Cc1cc(Nc2sc(C(=O)c3ccc(F)cc3)c(N)c2C(=O)Nc2ccc(F)cc2)ccc1Cl | nt | 5µM* | nt | ? | ? | nt
Cc1nc2ccc(NC(=O)N3CCSCC3)cc2s1 | -11%[46.1 µM] | -18% | 76 | 9% | -20% | 18*
Cc1ccc(CSc2nnc(-c3ccncc3)n2N)cc1 | 3% | -5% | 18 | 11% | -9% | 8
NNC(=O)c1ccccc1OCCOc1ccccc1 | -1%[46.1 µM] | -8% | 6 | 3%[46.1 µM] | 3% | -3
O=C(NCCc1ccccc1)c1ccc(S(=O)(=O)N2CCCC2)cc1 | ? | -16% | nt | -11% | -30% | nt
Cc1ccc(C2CC(C(F)(F)F)n3nc(C(=O)NCc4c(C)nn(C)c4C)c(Cl)c3N2)cc1 (configuration not stated) | 12µM*! | ? | -1 | ? | ? | -3
Cc1ccc(S(=O)(=O)c2nc(S(C)(=O)=O)sc2N(C)Cc2ccccc2)cc1 | -2%[46.1 µM] | -17% | nt | ? | -11% | nt
CC(=O)Nc1sc(N/N=C/c2ccccc2F)nc1-c1ccc(C)cc1 | -9% | nt | 92* | nt | nt | 42*
Cc1ccccc1-c1cc2nc(-c3ccc([N+](=O)[O-])cc3)cc(=O)n2[nH]1 | 13%[46.1 µM] | i | -5 | 26%[46.1 µM] | -3% | 1
Cc1c(NC(=O)c2noc3c2CCc2ccccc2-3)c(=O)n(-c2ccccc2)n1C | 7% | 11% | nt | nt | 2% | nt
O=C(NCCCO)c1cc2c(cn1)[nH]c1ccccc12 | nt | nt | 43 | nt | nt | 27*
Cc1[nH]nc(Sc2ccccn2)c1[N+](=O)[O-] | 3% | -4% | 44* | ? | -1% | 15
CC1=C(C(=O)Nc2cccnc2)C(c2ccc(C)cc2)n2nc(SCc3ccccc3F)nc2N1 (configuration not stated) | 6%[46.1 µM] | -10% | nt | ? | 3% | nt
Cc1c(/C=C/C(=O)c2ccc(C(C)C)cc2)cnn1C | 14%[46.1 µM] | -11% | 133* | ? | -14% | 40*
CS(=O)(=O)c1ccc2nc(NC(=O)c3ccccc3)sc2c1 | ? | -30% | 39* | ? | -24% | 28*
C=CCOc1ccc(/C=C/C(=O)OCC(=O)N2CCN(C(C)=O)CC2)cc1 | ? | i | nt | ? | -18% | nt
SMILES | MARV entry inh | Vaccinia mCherry | Shiga toxin inh | Lassa entry inh | Vaccinia Venus | Cycloheximide cs
O=C(c1ccc(Cl)cc1Cl)N1CCOCC1 | 2%[46.1 µM] | i | nt | -2%[46.1 µM] | 4% | nt
Cc1nc(SCC(=O)N2CCOCC2)c2c(C)c(C)sc2n1 | -3%[46.1 µM] | -10% | 6 | ? | -7% | 0
Cc1ccc(CNc2nc(-c3ccco3)nn2S(C)(=O)=O)cc1 | ? | -7%[7.34 µM] | nt | 26%[46.1 µM] | -1%[7.34 µM] | nt
Nc1nc(Cl)cc(NCCc2ccccc2)n1 | nt | nt | 13 | nt | nt | 15*
O=C(COc1ccccc1-c1ccccc1)NCCN1C(=O)S/C(=C\c2cccnc2)C1=O | -51% | -15% | -2 | -11% | -14% | 2
O=C(OC1CCN(c2ncc(C(F)(F)F)cc2Cl)CC1)c1ccc(Cl)cc1 | -1% | nt | -6 | 11% | nt | -1
COc1cc(CNc2ccc3[nH]c(=O)[nH]c3c2)ccc1OCc1ccc(Cl)cc1 | nt | nt | 45* | nt | nt | 29*
Cc1cc2cc(CNC(=O)Nc3ccccc3)ccc2[nH]1 | -5% | nt | 95* | -21% | nt | 28*
Nc1ccc2nc(CCc3ccccc3)[nH]c2c1 | ? | -16% | 22* | ? | -6% | 71*
O=C(Nc1ccc(F)c(Cl)c1)c1ccc2c(=O)n3c(nc2c1)CCCCC3 | ? | nt | 54* | ? | nt | 52*
COc1ccc(C(=O)NNC2=C(C(=O)C(F)(F)F)CCC2)cc1 | -29%[46.1 µM] | -15% | 48* | ? | -1% | 27*
CCCNC(=O)CN1C(=O)COc2ccc(S(=O)(=O)N3CCCC3)cc21 | 11%[46.1 µM] | -9% | nt | 1%[46.1 µM] | -11% | nt
CN(C)c1ccccc1C(=O)c1ccccc1N(C)C | ? | ? | 86* | -6% | ? | 28*
CC(=O)Nc1ccc(OCC(O)Cn2ccnc2)cc1 (configuration not stated) | nt | nt | 78* | nt | nt | 35*
CCC1(c2ccc(F)cc2)NC(=O)N(CC(=O)Nc2ccccc2C)C1=O (configuration not stated) | -9%[46.1 µM] | -19% | -5 | ? | -4% | -3
COc1ccc(/C=C/C(=O)c2c(C)nc3ccccn23)cc1 | -10% | nt | 107* | 29% | nt | 48*
CC(C)NC(=O)C1CCN(C2CCN(Cc3cn[nH]c3-c3ccccc3)CC2)CC1 | -3%[46.1 µM] | -1% | -2 | -11%[46.1 µM] | -8% | -3
CC(C)c1ccc(NC(=O)c2cccc(Br)c2)cc1 | nt | nt | 119* | nt | nt | 36*
C=C(C)COc1ccc(-c2[nH]ncc2Oc2ccccc2OC)c(O)c1 | -17% | ? | 12 | ? | ? | 13
N/C(=N/OC(=O)c1ccc(Cl)cc1)c1ncc([N+](=O)[O-])s1 | nt | nt | 66* | nt | nt | 26*
COc1ccccc1OCCNC(=O)CCS(=O)(=O)c1ccccc1 | 22% | i | nt | 3% | -11% | nt
O=C1NN(c2ccccc2)C(=O)/C1=C\c1coc2ccc(O)cc2c1=O | nt | nt | 20 | nt | nt | 11
CCc1cccc(-n2nnc(-c3nc(-c4ccccc4Cl)no3)c2N)c1 | nt | -17%[7.34 µM] | nt | 4%[46.1 µM] | -13%[7.34 µM] | nt
Cc1oc2ccc(O)cc2c1C(=O)c1ccc(Br)cc1 | -6% | ? | nt | ? | -26% | nt
S=C(NCCNC(=S)Nc1ccccc1Cl)Nc1ccccc1Cl | ? | -10% | 20 | ? | -3% | 0
COc1ccc(C2=Nn3c(nnc3-c3cc(OC)ccc3OC)SC2)cc1 | nt | nt | -8 | nt | nt | -5
CN1CCN(C2=Cc3cc(Cl)ccc3Sc3cc(F)ccc32)CC1 | ? | ? | -19 | 10µM* | ? | -7
